KCNQ2 pot: enhances the rat KCNQ2 potassium channel; O88943; CHO-K1 KCNQ2, FluxOR thallium flux fluorescence; hits give high values; B-score at 10 µM; hit rate 0.54% among 310,000; AID 2239;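 active = fluorescence ratio B-score at least 3 SD of library B-scores, with initial fluorescence B-score within 3 of them, cut at about 5.3 in these data; same plate scores as AID 2156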;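 note: B-score of peak minus minimum over baseline fluorescence ratio after K+ and Tl+ stimulus; positive B-score means potentiation of KCNQ2 with more thallium influx and brighter signal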
KCNQ2 block: blocks the rat KCNQ2 potassium channel | hit rate 1.1% among 310,000 | CHO-K1 KCNQ2, FluxOR thallium flux, 20 min; hits give low values | B-score at 10 µM | O88943;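 active = fluorescence ratio B-score at most minus 3 library SDs, with starting brightness B-score within 2 library SDs, cut at about -5.5 in these data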
Starred values were filed as active, the others as inactive; i = inactive; · = not tested or not shown. Compounds with a hit are over-represented: about 1.6% of the library has one in this group of screens.

SMILES	KCNQ2 pot	KCNQ2 block
CCOC(=O)N1CCN(S(=O)(=O)c2cc(OCC(=O)NC3CCCCC3)c(C)cc2Cl)CC1	0.18	i
CCOc1ccc(/C=C(\C#N)C(=O)NC2CC2)c(OCC)c1	0.01	i
O=C1CSC(c2cccnc2)N1C1CCCCC1 (centres undefined)	0.39	i
CCCCN(C(=O)CSCc1ccc(C)cc1)c1c(N)n(CCC)c(=O)[nH]c1=O	0.45	i
O=C(/C=C/c1ccc2c(c1)OCO2)NCCSCc1ccc(Cl)cc1Cl	-7.8	-7.8*
O=C1NC2(CCCc3ccccc32)C(=O)N1Cc1nnc(-c2ccccc2Br)o1 (centres undefined)	·	i
Cc1cc(C)c2c(N=NN3CCOCC3)[nH]nc2n1	·	i
N#CC(c1ccc(F)cc1)c1ccc(C(=O)c2ccc(F)cc2)cc1 (centres undefined)	·	i
Cc1cc(=O)[nH]c(SCC(=O)NC2CCCc3ccccc32)n1 (centres undefined)	1.6	i
C=CCN(CC=C)C(=S)NC(=O)c1ccc(C)c(Br)c1	24*	i
C=CCNC(=O)COC(=O)COc1ccc(Cl)cc1	0.76	i
CCSCCOC(=O)C1=C(C)N(C)C(=O)NC1c1ccc2c(c1)OCO2 (centres undefined)	0.29	i
COc1cc(C=C(c2nc3ccccc3s2)c2nc3ccccc3s2)ccc1O	-6	-6*
CCC(=O)Nc1c(-c2ccccc2Cl)c(=O)c2ccccc2n1CC	·	i
COc1ccc(-c2nc(=S)[nH][nH]2)cc1OC	·	i
CC(Oc1cccc(Cl)c1)C(=O)Nc1cc(S(=O)(=O)N2CCOCC2)ccc1N1CCCC1 (centres undefined)	·	i
CC(=O)Nc1ccc(-n2nnnc2SCC(=O)Nc2cccc(NC(=O)c3ccco3)c2)cc1	·	i
CCOc1cnn(-c2cc(Oc3ccc(C)cc3)ncn2)c(=O)c1Cl	0.83	i
CCOC(=O)c1cccc(OS(=O)(=O)Cc2ccccc2)c1	0.14	i
O=C(NC(=S)NNC(=O)c1ccccc1O)c1ccccc1	·	i
CCOC(=O)N1CCN(CC(=O)Nc2sc(CC)cc2C(=O)c2ccc(OC)cc2)CC1	-5.9	-5.9*
CC(Oc1ccc([N+](=O)[O-])cc1)C(=O)NCCCN1CCOCC1 (centres undefined)	0.65	i
CC1(C)C2CCC1(C)C(OC(=O)CC(=O)O)C2 (centres undefined)	-8.2	-8.2*
CCOC(=O)Cn1c(=N)n(CCOc2ccc(OC)cc2)c2ccccc21	·	i
CN(C)c1ccc(/C=N/N2C(=S)SC(C)(C)C2N(O)C(=O)Nc2ccc([N+](=O)[O-])cc2)cc1 (centres undefined)	-6.8	-6.8*
SMILES	KCNQ2 pot	KCNQ2 block
Cc1ccc(NC(=S)N(Cc2ccco2)C(C)c2cccs2)c(Cl)c1 (centres undefined)	-6.2	-6.2*
COC(=O)C(Cc1ccc(OC(=O)c2ccccc2Cl)cc1)N1Cc2ccccc2C1=O (centres undefined)	·	i
CCOc1ccc(S(=O)(=O)N2CCN(c3ccc(C)cc3C)CC2)cc1	-7	-7*
Cc1ccc(NC(=O)CN2CCCC2)c2c1CC(C)(C)O2	1.2	i
Cn1c(CSc2ccccc2)c(C#N)c2ccccc21	0.32	i
COc1ccc(N2CCN(c3oc(Cc4cccc5ccccc45)nc3C#N)CC2)cc1	-7	-7*
CCc1cccc(NC(=O)CCS(=O)(=O)c2ccc(Br)cc2)c1	·	i
CC(NC(=O)[C@H](Cc1c[nH]c2ccccc12)NC(=O)[C@@H]1Cc2ccccc2CN1)c1ccccc1 (some centres undefined)	-5.9	-5.9*
CCOC(=O)C(Cc1ccccc1)(Cc1ccccc1)C(C)=O	-6.4	-6.4*
CCCCCCCC(=O)Nc1cc(C(=O)NCCC)ccc1N1CCC2(CC1)CC(c1ccccc1)=NO2	-6	-6*
O=C(CN1N=C(c2ccccc2)CCC1=O)NCc1cccs1	0.21	i
O=C(Nc1ccc(F)cc1)c1sccc1SCc1cccc(C(F)(F)F)c1	·	i
Cc1cc(C)c2nc(N3CCC(C(=O)NCCCN4CCCCC4)CC3)sc2c1	-6.5	-6.5*
Cn1nc(-c2ccc(N3CCCCC3)c(NC(=O)c3ccco3)c2)c2ccccc2c1=O	-5.6	-5.6*
COC(=O)C(CC(=O)c1ccc(Br)cc1)n1ccnc1 (centres undefined)	-6.2	-6.2*
CCOC(=O)c1cc(-c2ccccc2)nc2ccc(C)cc12	·	i
COc1cccc(-c2nnc(NC(C)=O)o2)c1	0.28	i
Cc1ccc(NS(=O)(=O)c2cccc(C(=O)NCCCN3CCCC3=O)c2)cc1	·	i
Cc1ccc(NC(=S)NCCSc2ccc(Cl)cc2)cc1	3.2	i
O=C(C1CC2C=CC1C2)N1CCN(c2ccccc2)CC1 (centres undefined)	·	i
CCc1ccc(OCC(=O)N2CCN(c3ccccn3)CC2)c(Br)c1	0.22	i
CCOC(=O)c1sc(=S)n(C)c1NC(=O)c1ccccc1	·	i
CCN(c1ccccc1)S(=O)(=O)c1ccc2ccccc2c1	·	i
CN(C)c1nc(N)ncc1-c1ccc(Oc2ccccc2)cc1	1.3	i
COc1ccc(NC(=O)C(=O)NNC(=O)C(C)Oc2ccc(Cl)cc2Cl)cc1 (centres undefined)	20*	i
SMILES	KCNQ2 pot	KCNQ2 block
CCN(CC)CCNC(=O)c1cc(Nc2ccc(OC)c(OC)c2)nc2ccccc12	0.84	i
O=C(CSc1cccc(C(F)(F)F)c1)NCc1ccccc1	16*	i
O=C(Cc1ccccc1)NCc1ccc2c(c1)OCO2	2.6	i
CCCCN(CC)CCCNC(=O)c1ccc(CS(=O)(=O)c2ccccc2C)o1	·	i
COc1ccc(C)cc1NC(=O)CNC(c1ccccc1)c1ccc(C)cc1 (centres undefined)	·	i
COc1ccccc1N1CCN(C(=O)c2ccc(N(C)S(=O)(=O)c3ccccc3)cc2)CC1	·	i
COc1ccc(NC(=O)c2c[nH]n3c(=O)cc(C4CCN(C(=O)OC(C)(C)C)CC4)nc23)cc1Cl	6.3*	i
CC(C)c1nc(N2CCN(C(=O)c3ccccc3)CC2)c(C#N)c2c1COC(C)(C)C2	·	i
COc1ccccc1/C=N/NC(=O)c1cc2c(ccc3ccccc32)o1	-6.4	-6.4*
Cn1c(=O)[nH]c(=O)c2c1nc([N+](=O)[O-])n2Cc1ccccc1	-6.2	-6.2*
COc1ccc(NC(=O)C(CC(C)C)NC(=O)c2ccccc2C)cn1 (centres undefined)	-7.7	-7.7*
CCN1C(=S)N[C@@H](c2cccs2)C(C(=O)OC)=C1C	·	i
Cc1ccnc(NCc2ccccc2O)c1	1.2	i
Cc1ccccc1NC(=O)CCCN1C(=O)C2CC=CCC2C1=O (centres undefined)	·	i
Cc1ccc(C(=O)CSc2cc(C)nc(SCC(=O)c3ccccc3)n2)cc1	·	i
CC(C)=CCC/C(C)=C/CCC(C)NCCN1CCNCC1 (centres undefined)	·	i
Cc1nc(Cl)sc1C(=O)Nc1cccc(Cl)c1	1.4	i
Oc1ccccc1/C=N/NC(=S)NC1CC2C=CC1C2 (centres undefined)	1.4	i
Cc1cc(C)n2nc(C(=O)NCC(=O)Nc3ccc(F)c(F)c3)nc2n1	·	i
CCC(=O)N(Cc1ccco1)c1nc(-c2ccc(OC)cc2)cs1	·	i

Bioassay records as filed in PubChem BioAssay.
